Test results published in the supplement of paper PMC8728848.
The sample as a whole holds a higher share of the strongest signals than the screen did.

Key:
Experiment in all cases: glycan array binding signal (z-score within array); higher = stronger binding
Conditions in all cases: glycan notation: IUPAC condensed, linker removed
Fuc(a1-2)Gal = target: Fuc(a1-2)Gal
Summary of the method: (§1)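 Glycan array data were curated from 3228 arrays in the Consortium for Functional Glycomics database and kept only where the protein sequence was available. Glycan names were converted to IUPAC-condensed notation, and columns mapping to the same glycan were averaged. The binding signal is a within-array Z-score, averaged across arrays of the same protein sequence at different concentrations or buffers and across linkers. Negative Z-scores can be read as non-binding.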

[1] = target: Fuc(a1-2)Gal(b1-3)GlcNAc6S
Summary of the method: as §1

[2] = target: Fuc(a1-2)Gal6S(b1-3)GlcNAc
Summary of the method: as §1

[3] = target: Fuc(a1-2)[Gal(a1-3)]Gal(b1-3)GlcNAc
Summary of the method: as §1

[4] = target: Fuc(a1-2)[Gal(a1-3)]Gal(b1-3)GlcNAc(b1-3)GalNAc
Summary of the method: as §1

[5] = target: Fuc(a1-2)[Gal(a1-3)]Gal(b1-4)[Fuc(a1-3)]Glc
Summary of the method: as §1

[6] = target: Fuc(a1-2)[GalNAc(a1-3)]Gal(b1-4)GlcNAc(b1-2)Man(a1-3)[GalNAc(a1-3)[Fuc(a1-2)]Gal(b1-4)GlcNAc(b1-2)Man(a1-6)]Man(b1-4)GlcNAc(b1-4)GlcNAc
Summary of the method: as §1

[7] = target: Fuc(a1-3)[Gal(b1-4)]GlcNAc(b1-2)Man(a1-3)[Fuc(a1-3)[Gal(b1-4)]GlcNAc(b1-2)Man(a1-6)]Man(b1-4)GlcNAc(b1-4)[Fuc(a1-6)]GlcNAc
Summary of the method: as §1

[8] = target: Fuc(a1-3)[Gal3S(b1-4)]Glc6S
Summary of the method: as §1

Fuc(a1-4)GlcNAc = target: Fuc(a1-4)GlcNAc
Summary of the method: as §1

Gal(a1-4)Gal(b1-4)GlcNAc = target: Gal(a1-4)Gal(b1-4)GlcNAc
Summary of the method: as §1

[9] = target: Gal(a1-4)Gal(b1-4)GlcNAc(b1-3)Gal(b1-4)Glc
Summary of the method: as §1

[10] = target: Gal(b1-3)GlcNAc(b1-3)Gal(b1-4)GlcNAc(b1-3)Gal(b1-4)GlcNAc(b1-2)[Gal(b1-3)GlcNAc(b1-3)Gal(b1-4)GlcNAc(b1-3)Gal(b1-4)GlcNAc(b1-6)]Man(a1-6)[Gal(b1-3)GlcNAc(b1-3)Gal(b1-4)GlcNAc(b1-3)Gal(b1-4)GlcNAc(b1-2)Man(a1-3)]Man(b1-4)GlcNAc(b1-4)[Fuc(a1-6)]GlcNAc
Summary of the method: as §1

[11] = target: Gal(b1-3)GlcNAc(b1-3)Gal(b1-4)[Fuc(a1-3)]GlcNAc(b1-6)[Gal(b1-3)GlcNAc(b1-3)]Gal(b1-4)Glc
Summary of the method: as §1

[12] = target: Gal(b1-3)GlcNAc(b1-6)Gal(b1-4)GlcNAc
Summary of the method: as §1

[13] = target: Gal(b1-3)[GlcNAc(b1-6)]GalNAc
Summary of the method: as §1

[14] = target: Gal(b1-3)[Neu5Ac(a2-6)]GlcNAc(b1-6)Gal(b1-4)Glc
Summary of the method: as §1

[15] = target: Gal(b1-4)GlcNAc(b1-2)Man(a1-3)[Gal(b1-4)GlcNAc(b1-2)Man(a1-6)]Man(b1-4)GlcNAc(b1-4)GlcNAc
Summary of the method: as §1

[16] = target: Gal(b1-4)GlcNAc(b1-2)Man(a1-6)[GlcNAc(b1-2)Man(a1-3)]Man(b1-4)GlcNAc(b1-4)GlcNAc
Summary of the method: as §1

[17] = target: Gal(b1-4)GlcNAc(b1-3)Gal(b1-4)GlcNAc(b1-2)[Gal(b1-4)GlcNAc(b1-3)Gal(b1-4)GlcNAc(b1-6)]Man(a1-6)[Gal(b1-4)GlcNAc(b1-3)Gal(b1-4)GlcNAc(b1-2)Man(a1-3)]Man(b1-4)GlcNAc(b1-4)GlcNAc
Summary of the method: as §1

[18] = target: Gal(b1-4)GlcNAc(b1-3)Gal(b1-4)GlcNAc(b1-3)Gal(b1-4)GlcNAc(b1-3)Gal(b1-4)GlcNAc(b1-2)Man(a1-3)[Gal(b1-4)GlcNAc(b1-3)Gal(b1-4)GlcNAc(b1-3)Gal(b1-4)GlcNAc(b1-3)Gal(b1-4)GlcNAc(b1-2)Man(a1-6)]Man(b1-4)GlcNAc(b1-4)GlcNAc
Summary of the method: as §1

[19] = target: Gal(b1-4)GlcNAc(b1-3)Gal(b1-4)GlcNAc(b1-3)Gal(b1-4)GlcNAc(b1-3)Gal(b1-4)GlcNAc(b1-2)Man(a1-3)[Gal(b1-4)GlcNAc(b1-3)Gal(b1-4)GlcNAc(b1-3)Gal(b1-4)GlcNAc(b1-3)Gal(b1-4)GlcNAc(b1-2)Man(a1-6)]Man(b1-4)GlcNAc(b1-4)[Fuc(a1-6)]GlcNAc
Summary of the method: as §1

[20] = target: Gal3S(b1-3)[Fuc(a1-4)]GlcNAc
Summary of the method: as §1

[21] = target: Gal3S(b1-4)[Fuc(a1-3)]GlcNAc6S
Summary of the method: as §1

Gal4S(b1-4)GlcNAc = target: Gal4S(b1-4)GlcNAc
Summary of the method: as §1

Gal6S(b1-3)GlcNAc6S = target: Gal6S(b1-3)GlcNAc6S
Summary of the method: as §1

Gal6S(b1-4)Glc = target: Gal6S(b1-4)Glc
Summary of the method: as §1

Gal6S(b1-4)GlcNAc6S = target: Gal6S(b1-4)GlcNAc6S
Summary of the method: as §1

GalNAc(b1-3)Gal = target: GalNAc(b1-3)Gal
Summary of the method: as §1

[22] = target: GalNAc(b1-3)Gal(a1-6)Gal(b1-4)Glc
Summary of the method: as §1

Glc(a1-6)Glc(a1-6)Glc = target: Glc(a1-6)Glc(a1-6)Glc
Summary of the method: as §1

[23] = target: GlcNAc(a1-4)Gal(b1-4)GalNAc
Summary of the method: as §1

[24] = target: GlcNAc(b1-2)Man(a1-3)[GlcNAc(b1-2)Man(a1-6)]Man(b1-4)GlcNAc(b1-4)GlcNAc
Summary of the method: as §1

[25] = target: GlcNAc(b1-2)Man(a1-3)[GlcNAc(b1-4)][GlcNAc(b1-2)Man(a1-6)]Man(b1-4)GlcNAc(b1-4)GlcNAc
Summary of the method: as §1

[26] = target: GlcNAc(b1-2)Man(a1-3)[GlcNAc(b1-4)][GlcNAc(b1-2)Man(a1-6)]Man(b1-4)GlcNAc(b1-4)[Fuc(a1-6)]GlcNAc
Summary of the method: as §1

[27] = target: GlcNAc(b1-2)[GlcNAc(b1-4)]Man(a1-3)[GlcNAc(b1-2)Man(a1-6)]Man(b1-4)GlcNAc(b1-4)GlcNAc
Summary of the method: as §1

[28] = target: GlcNAc(b1-2)[GlcNAc(b1-6)]Man(a1-6)[GlcNAc(b1-2)Man(a1-3)]Man(b1-4)GlcNAc(b1-4)GlcNAc
Summary of the method: as §1

[29] = target: GlcNAc(b1-2)[GlcNAc(b1-6)]Man(a1-6)[GlcNAc(b1-2)Man(a1-3)]Man(b1-4)GlcNAc(b1-4)[Fuc(a1-6)]GlcNAc
Summary of the method: as §1

GlcNAc(b1-3)Gal(b1-4)Glc = target: GlcNAc(b1-3)Gal(b1-4)Glc
Summary of the method: as §1

[30] = target: GlcNAc(b1-3)Gal(b1-4)GlcNAc(b1-3)[GlcNAc(b1-3)Gal(b1-4)GlcNAc(b1-3)]GalNAc
Summary of the method: as §1

Kdn(a2-6)Gal(b1-4)GlcNAc = target: Kdn(a2-6)Gal(b1-4)GlcNAc
Summary of the method: as §1

[31] = target: Neu5Ac(a2-3)Gal(b1-3)GalNAc(b1-4)[Neu5Ac(a2-3)]Gal(b1-4)Glc
Summary of the method: as §1

[32] = target: Neu5Ac(a2-3)Gal(b1-3)[Fuc(a1-4)]GlcNAc
Summary of the method: as §1

[33] = target: Neu5Ac(a2-3)Gal(b1-4)GlcNAc(b1-2)Man(a1-3)[GlcNAc(b1-4)][Neu5Ac(a2-3)Gal(b1-4)GlcNAc(b1-2)Man(a1-6)]Man(b1-4)GlcNAc(b1-4)GlcNAc
Summary of the method: as §1

[34] = target: Neu5Ac(a2-3)Gal(b1-4)[Fuc(a1-3)]GlcNAc(b1-3)GalNAc
Summary of the method: as §1

[35] = target: Neu5Ac(a2-3)GalNAc(b1-4)GlcNAc
Summary of the method: as §1

[36] = target: Neu5Ac(a2-6)Gal(b1-4)GlcNAc(b1-2)Man(a1-3)[GlcNAc(b1-2)Man(a1-6)]Man(b1-4)GlcNAc(b1-4)GlcNAc
Summary of the method: as §1

[37] = target: Neu5Ac(a2-6)Gal(b1-4)GlcNAc(b1-2)Man(a1-6)[GlcNAc(b1-2)Man(a1-3)]Man(b1-4)GlcNAc(b1-4)GlcNAc
Summary of the method: as §1

[38] = target: Neu5Ac(a2-6)Gal(b1-4)GlcNAc(b1-2)[Neu5Ac(a2-6)Gal(b1-4)GlcNAc(b1-4)]Man(a1-3)[GlcNAc(b1-4)][Neu5Ac(a2-6)Gal(b1-4)GlcNAc(b1-2)[Neu5Ac(a2-6)Gal(b1-4)GlcNAc(b1-6)]Man(a1-6)]Man(b1-4)GlcNAc(b1-4)GlcNAc
Summary of the method: as §1

[39] = target: Neu5Ac(a2-6)Gal(b1-4)GlcNAc(b1-6)[Gal(b1-3)]GalNAc
Summary of the method: as §1

[40] = target: Neu5Ac(a2-8)Neu5Ac(a2-8)Neu5Ac(a2-3)Gal(b1-4)Glc
Summary of the method: as §1

Neu5Ac(b2-6)GalNAc = target: Neu5Ac(b2-6)GalNAc
Summary of the method: as §1

B1: LSECtin (Homo sapiens), Q6UXB4 (protein)
chain: MDTTRYSKWGGSSEEVPGGPWGRWVHWSRRPLFLALAVLVTTVLWAVILSILLSKASTERAALLDGHDLLRTNASKQTAALGALKEEVGDCHSCCSGTQAQLQTTRAELGEAQAKLMEQESALRELRERVTQGLAEAGRGREDVRTELFRALEAVRLQNNSCEPCPTSWLSFEGSCYFFSVPKTTWAAAQDHCADASAHLVIVGGLDEQGFLTRNTRGRGYWLGLRAVRHLGKVQGYQWVDGVSLSFSHWNQGEPNDAWGRENCVMMLHTGLWNDAPCDSEKDGWICEKRHNC
- glycan array binding signal (z-score) (Fuc(a1-2)Gal): -0.224
- glycan array binding signal (z-score) [1]: -0.125
- glycan array binding signal (z-score) [2]: -0.129
- glycan array binding signal (z-score) [3]: -0.157
- glycan array binding signal (z-score) [4]: -0.129
- glycan array binding signal (z-score) [5]: -0.135
- glycan array binding signal (z-score) [6]: 2.77
- glycan array binding signal (z-score) [7]: -0.124
- glycan array binding signal (z-score) [8]: 4.05
- glycan array binding signal (z-score) (Fuc(a1-4)GlcNAc): -0.206
- glycan array binding signal (z-score) (Gal(a1-4)Gal(b1-4)GlcNAc): 0.114
- glycan array binding signal (z-score) [9]: -0.084
- glycan array binding signal (z-score) [10]: -0.127
- glycan array binding signal (z-score) [11]: -0.13
- glycan array binding signal (z-score) [12]: -0.137
- glycan array binding signal (z-score) [13]: 0.004
- glycan array binding signal (z-score) [14]: -0.085
- glycan array binding signal (z-score) [15]: -0.21
- glycan array binding signal (z-score) [16]: 5.9
- glycan array binding signal (z-score) [17]: -0.139
- glycan array binding signal (z-score) [18]: -0.133
- glycan array binding signal (z-score) [19]: -0.123
- glycan array binding signal (z-score) [20]: -0.158
- glycan array binding signal (z-score) [21]: -0.133
- glycan array binding signal (z-score) (Gal4S(b1-4)GlcNAc): -0.143
- glycan array binding signal (z-score) (Gal6S(b1-3)GlcNAc6S): -0.136
- glycan array binding signal (z-score) (Gal6S(b1-4)Glc): -0.141
- glycan array binding signal (z-score) (Gal6S(b1-4)GlcNAc6S): -0.109
- glycan array binding signal (z-score) (GalNAc(b1-3)Gal): -0.182
- glycan array binding signal (z-score) [22]: -0.134
- glycan array binding signal (z-score) (Glc(a1-6)Glc(a1-6)Glc): -0.232
- glycan array binding signal (z-score) [23]: 3.23
- glycan array binding signal (z-score) [24]: 6.75
- glycan array binding signal (z-score) [25]: 6.57
- glycan array binding signal (z-score) [26]: 6.3
- glycan array binding signal (z-score) [27]: 3.06
- glycan array binding signal (z-score) [28]: 7.17
- glycan array binding signal (z-score) [29]: 9.94
- glycan array binding signal (z-score) (GlcNAc(b1-3)Gal(b1-4)Glc): -0.109
- glycan array binding signal (z-score) [30]: -0.126
- glycan array binding signal (z-score) (Kdn(a2-6)Gal(b1-4)GlcNAc): -0.149
- glycan array binding signal (z-score) [31]: -0.231
- glycan array binding signal (z-score) [32]: -0.079
- glycan array binding signal (z-score) [33]: -0.14
- glycan array binding signal (z-score) [34]: 4.08
- glycan array binding signal (z-score) [35]: -0.22
- glycan array binding signal (z-score) [36]: 0.942
- glycan array binding signal (z-score) [37]: 5.06
- glycan array binding signal (z-score) [38]: -0.133
- glycan array binding signal (z-score) [39]: -0.137
- glycan array binding signal (z-score) [40]: -0.117
- glycan array binding signal (z-score) (Neu5Ac(b2-6)GalNAc): -0.124
